This is part of a sample that, as a whole, favours compounds with a hit. Of some 83,000 tested, about 20% had one in any assay.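 Activity criterion: percent growth below 10, measured after cells in 96-well plates were exposed to a single compound concentration for 48 hours.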 Calls of active or inactive are those of the source.
Tests used:
Assay in all cases: NCI-60 one-dose screen, 48 h (100 = growth as untreated, 0 = no growth, -100 = all killed)
Conditions in all cases: 10 µM unless noted
[1] = system: T-47D breast
[2] = system: BT-549 breast
[3] = system: MDA-MB-435 melanoma
[4] = system: SW-620 colon
[5] = system: MCF7 breast
[6] = system: HCT-116 colon
[7] = system: HCC-2998 colon
[8] = system: KM12 colon

Measured: growth

Cc1cc2c(cc1C)N(C(=O)CCl)CCN2C(=O)CCl
active: [1] -34.5% | [2] -28.3% | [3] -26.9% | [4] -78.2% | [5] -47.6% | [6] -34% | [7] -97.9% | [8] -85.2%

C=C1C(=O)O[C@H]2[C@H]1CC/C(C(=O)Nc1ccc(OC)c(C(N)=O)c1O)=C\CC[C@@]1(C)O[C@@H]21
inactive: [1] 16.9% | [2] 30.4% | [3] 60.6% | [4] 23.8% | [5] 31.1% | [6] 23.8% | [7] 102% | [8] 85%

CCCCOc1c(N)cccc1C(=O)OCCN(CC)CC
inactive: [1] 93.3% | [2] 93.6% | [3] 111% | [4] 102% | [5] 103% | [6] 79.2% | [7] 90.2% | [8] 102%

CCOc1ccc(NC2=C(Cl)C(=O)c3ccccc3C2=O)cc1
inactive: [1] 66.7% | [2] 77.6% | [3] 67.1% | [5] 46.1% | [6] 80.6% | [7] 57.7% | [8] 72.9%
active: [4] -51.3%

CCN(CC)CCNCC(O)Cc1ccc(OC)cc1 (centres undefined)
inactive: [1] 91.5% | [2] 83.9% | [3] 108% | [4] 103% | [5] 103% | [6] 82.4% | [7] 101% | [8] 106%

CC(C)(C)NCC(O)COc1c(Br)c(Br)c(Br)c2c1OC(C)(C)C2 (centres undefined)
inactive: [2] 32.7%
active: [1] -26.4% | [3] -68.6% | [4] -97.5% | [5] -74.2% | [6] -26.5% | [7] -74.9% | [8] -80.7%

O=c1c2ccccc2[nH]n1Cc1ccc2c(c1)OCO2
inactive: [1] 88.9% | [2] 107% | [3] 105% | [4] 108% | [5] 90.8% | [6] 99.9% | [7] 106% | [8] 102%

Nc1ncnc2c1ccn2-c1cccc(NC(=O)c2cccc(C(F)(F)F)c2)c1
inactive: [1] 59.2% | [2] 89.9% | [3] 59% | [4] 90.2% | [5] 58.6% | [6] 68.5% | [7] 98.6% | [8] 54%

CC1(C)Cc2c(Br)c(Br)c(Br)c(OCC(O)CN3CCN(c4ccccn4)CC3)c2O1 (centres undefined)
inactive: [1] 88.5% | [2] 101% | [3] 66.8% | [4] 85.5% | [5] 67.6% | [6] 55.5% | [7] 92.7% | [8] 80.7%

COc1ccc(-c2nn(-c3ccc(NC(=O)Nc4ccc(Cl)c(Cl)c4)cc3)cc2-c2ccncc2)cc1Cl
active: [3] 6.69% | [6] 0.339% | [8] 2.25%
inactive: [1] 22.4% | [2] 14.2% | [4] 17.6% | [5] 13.3% | [7] 10.4%

CC(=O)N1N=C2N(Cc3ccccc3)C(=O)c3c(sc4c3CCCC4)N2C1c1cn(-c2ccccc2)nc1-c1ccc(Cl)cc1 (centres undefined)
inactive: [1] 80.8% | [2] 99.5% | [3] 95.4% | [4] 103% | [5] 92.4% | [6] 96.8% | [7] 112% | [8] 98%

O=C(Nc1ccc(-n2cc(-c3ccncc3)c(-c3ccc(O)c(Cl)c3)n2)cc1)Nc1cccc(Cl)c1Cl
inactive: [1] 42.1% | [2] 59% | [3] 51.3% | [4] 73.7% | [5] 42.2% | [6] 36.8% | [7] 70% | [8] 39.1%

O=S(=O)(O)c1ccc(F)cc1
inactive: [1] 98.7% | [2] 101% | [3] 108% | [4] 103% | [5] 97.8% | [6] 99% | [7] 105% | [8] 101%

C[C@]12CC[C@@H]3c4ccc(O)c(N)c4CC[C@H]3[C@@H]1CC[C@@H]2O
inactive: [1] 124% | [2] 99.3% | [3] 108% | [4] 122% | [5] 116% | [6] 89.9% | [7] 120% | [8] 103%

CCOC(=O)c1noc2c1CCc1c-2cn(Cc2ccc(OC)cc2)c1-c1cc(OC)c(OC)c(OC)c1
active: [3] -28.1% | [6] 8.2%
inactive: [1] 40.9% | [2] 19.6% | [4] 22.9% | [5] 18% | [7] 39.6% | [8] 21.3%

O=C(O)c1ccc(-c2nn(-c3ccc(C(=O)O)cc3)cc2/C=N/Nc2c(F)c(F)cc(F)c2F)cc1
inactive: [1] 95% | [2] 120% | [3] 107% | [4] 110% | [5] 95.7% | [6] 100% | [7] 100% | [8] 100%

Cc1ccc(-c2nc3c(N=Nc4ccc(S(N)(=O)=O)cc4)c(N)nn3c(N)c2C#N)cc1
inactive: [1] 34.1% | [2] 56% | [3] 52.3% | [4] 16.5% | [5] 28.3% | [6] 13.7% | [7] 52.4% | [8] 29.2%

CN(CCNCc1ccccn1)CCNCc1ccccn1
active: [1] 0.513% | [2] -2.61% | [3] -30.7% | [4] 4.13% | [5] 6.52% | [6] -25.2% | [7] -46.8% | [8] -0.112%

COc1cc(NC(=O)c2cc(OC)c3ccn(C)c3c2)cc2c1C[C@]1(C)CC[C@@H](O)C(C)(C)[C@H]1O2
inactive: [1] 57.5% | [2] 36.9% | [3] 64% | [4] 57.7% | [5] 38.5% | [6] 43.6% | [7] 74.6% | [8] 65.3%

CCCCNC(=O)Oc1ccc(/C(=C(/CC)Cc2ccccc2)c2ccc(OCCCN(C)C)cc2)cc1
inactive: [1] 60.7% | [2] 95.4% | [3] 83.3% | [4] 77.3% | [5] 27.9% | [6] 67.9% | [7] 88.3% | [8] 78.3%

C=C1C(=O)O[C@H]2[C@H]1CC/C(CNC(=O)/C1=C/CC[C@@]3(C)O[C@H]3[C@H]3OC(=O)C(=C)[C@@H]3CC1)=C\CC[C@@]1(C)O[C@@H]21
inactive: [1] 69.8% | [2] 101% | [3] 96.4% | [4] 77.4% | [5] 75% | [6] 82.5% | [7] 105% | [8] 102%

O=C(O)c1ccc2nc(-c3ccc(OCCCCCOc4ccc(-c5nc6ccc(C(=O)O)cc6[nH]5)cc4)cc3)[nH]c2c1
inactive: [1] 51.2% | [2] 130% | [3] 189% | [4] 57.1% | [5] 82.3% | [6] 88.6% | [7] 16.4% | [8] 98.6%

O=C(Nc1ccc(-n2cc(-c3ccncc3)c(-c3ccc(O)c(Cl)c3)n2)cc1)Nc1cc(C(F)(F)F)cc(C(F)(F)F)c1
inactive: [1] 33.2% | [2] 20.4% | [3] 54.6% | [4] 73.9% | [5] 55.7% | [6] 53.3% | [7] 79% | [8] 48.7%

COc1cc(NC(C)CCCN2C(=O)c3ccccc3C2=O)c2ncccc2c1OC (centres undefined)
inactive: [1] 66.8% | [2] 91.2% | [3] 92.1% | [4] 84.7% | [5] 41.8% | [6] 84.5% | [7] 124% | [8] 80.2%

O=C(Cn1c2ccccc2c2ccncc21)N/N=C\c1ccc2ccccc2c1
inactive: [1] 35% | [2] 52.5% | [3] 24.5% | [4] 26.4% | [5] 11.7% | [7] 74.5% | [8] 36%
active: [6] -41.7%

O=C(NCCNc1nccc(-c2c(-c3cccc(O)c3)nc3sccn23)n1)c1ccc(N2CCOCC2)c(C(F)(F)F)c1
inactive: [1] 60.1% | [2] 53.8% | [3] 20.9% | [4] 111% | [5] 58.7% | [6] 60.2% | [7] 106% | [8] 77.5%

COc1ccc(-c2nn(-c3ccc(NC(=O)Nc4ccc(Cl)c(C(F)(F)F)c4)cc3)cc2-c2ccncc2)cc1Cl
inactive: [1] 24.7% | [7] 11.3%
active: [2] 0.583% | [3] -16.6% | [4] 3.24% | [5] 7.96% | [6] -7.68% | [8] 0.474%

COc1ccc(C[C@H](N)C(=O)N[C@@H]2[C@@H](CO)OC(n3cnc4c(N(C)C)ncnc43)[C@@H]2O)cc1 (some centres undefined)
active: [1] -8.69% | [2] -72.1% | [3] -85.4% | [4] -67.8% | [5] -7.03% | [6] -84.6% | [7] -94.6% | [8] -85.2%

From PubChem BioAssay (NCI)
